Most compounds without a hit are left out; they make up all but 4% or so of the library.
TRHR agonist: agonists of human TRH receptor; TRHR cells, calcium flux fluo-8, FDSS agonist mode; P34981; AID 493084; 360,000 tested, 0.18% active; activation, % at 2 µM; note: 0% is about no effect
Target sequence (P34981 whole entry, looked up): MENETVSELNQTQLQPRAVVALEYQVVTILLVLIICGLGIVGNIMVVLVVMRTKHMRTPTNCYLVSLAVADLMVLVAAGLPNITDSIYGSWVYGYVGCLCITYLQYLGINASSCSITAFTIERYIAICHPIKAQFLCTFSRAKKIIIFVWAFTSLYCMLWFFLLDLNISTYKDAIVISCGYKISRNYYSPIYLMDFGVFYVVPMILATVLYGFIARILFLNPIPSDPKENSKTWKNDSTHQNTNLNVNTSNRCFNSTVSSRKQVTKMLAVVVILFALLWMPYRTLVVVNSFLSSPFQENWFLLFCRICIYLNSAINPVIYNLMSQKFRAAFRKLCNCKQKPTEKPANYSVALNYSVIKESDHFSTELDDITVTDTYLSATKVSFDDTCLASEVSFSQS
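Agonist-mode FDSS calcium read (Ex 480/Em 530, 1 s cycles) in 1536-well TRHR cells with fluo-8 dye, after 10-cycle baseline and 23 nL compound addition; TRH at EC20 (10 nM final) added afterwards for the enhancer phase.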
D1 antagonist: human D1 dopamine receptor antagonism | 360,000 tested, 3.2% active | activity change, negative = inhibition, % at 10 µM | HEK293 TREx D1 cells, calcium flux, dopamine EC80; stronger effect = lower value | P21728 | AID 504652; in the data active = activity change below about -30%; note: % is set by controls: 0 for no effect and ±100 for the full control effect
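Using tetracycline-induced force-coupled D1 Hek293 cells and a calcium dye, signals were followed for 180 s after compound, then for 180 s after EC80 dopamine, to detect inhibitors.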
D1 potentiator: potentiators of human D1 dopamine receptor; HEK293 TREx D1 cells, calcium flux, dopamine EC20 potentiation; AID 504651; potentiation, % at 10 µM; 360,000 tested, 0.036% active; in the data active = potentiation above about 30%; note: 0% is about no effect
Glioma ERSR ind: inducers of ER stress response in human glioma cells; U87-MG GRP78 promoter luciferase reporter, 16 h; Potency, µM, without a hit: top-dose activation, actives largely listed as activators; 420,000 tested, 0.02% active; active = well fitted activation curve with a large enough effect; note: potency is the fitted concentration of half-maximal effect; series mostly up to about 76 µM; % of control where 0% means no effect; nearly all actives have a fitted effect of over 35% in size
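Stably transfected U87-MG glioma cells carrying a GRP78-based luciferase sensor; 16 h compound incubation. Luminescence end-point read 10 min after Bright-Glo addition at room temperature.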
TRHR PAM: allosteric enhancers of human TRH receptor; AID 493056; 360,000 tested, 0.66% active; TRHR cells, fluo-8 calcium fluorescence, EC20 TRH enhancement; P34981; enhancement, % at 2 µM; in the data active = enhancement above about 30%; note: 0% is about no effect
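TRHR-expressing cells loaded with fluo-8 calcium dye were read kinetically (ex 480/em 530) during compound addition, then stimulated with an EC20 of TRH (10 nM final). Enhancement of the Gq-mediated intracellular calcium response was scored.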
D1 ag: agonists of human D1 dopamine receptor; P21728; activation, % at 2 µM; 360,000 tested, 1% active; HEK293 T-REx D1 cells, calcium flux, agonist mode; note: 0% is about no effect
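Agonism was scored from calcium flux recorded over 180 s (1 read/s) after pintool compound addition, following a 10-cycle baseline. Cells were inducible force-coupled HEK293 TREx D1, plated overnight at 30 C and loaded with no-wash calcium dye.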
An asterisk follows results filed as active; · = not tested or not shown; ! = not confirmed by another sample. Cut-off read from the data, not from the text of the source, unless noted: active = activation above about 30%; inactive = the rest.

SMILES	TRHR agonist	D1 antagonist	D1 potentiator	Glioma ERSR ind	TRHR PAM	D1 ag
O=c1ccc2cc(S(=O)(=O)N3CCN(c4ccccc4F)CC3)ccc2[nH]1	-0.6	-34.4*	-9.7	-0.8%	1.0	12.4
CCOC(=O)C1(CC2CC2)CCN(Cc2cn[nH]c2-c2ccccc2)CC1	2.2	6.7	-3.9	-0.8%	-6.6	3.5
CCCSc1nnc(N2C(=O)C(O)=C(C(=O)c3ccco3)C2c2ccccc2F)s1 (configuration not stated)	28.9	-15.0	-4.3	-0.7%	-2.9	96.5*
Fc1cccc(-n2cc(-c3ccccc3)c3c(=S)nc[nH]c32)c1	-0.4	-11.3	-4.6	-5.7%	-4.7	0.3
Cc1ccc(NC(=O)C2CCN(S(=O)(=O)c3ccc(Cl)c(C(F)(F)F)c3)CC2)nc1	0.1	-39.1*	-6.2	3.8%	-10.8	0.6
O=C(CSc1nnc(NC(=O)c2ccc(F)cc2F)s1)NC1CCCC1	1.0	-2.6	-0.3	-3.3%	-5.2	2.9
CNC(=O)/C(C#N)=C/c1cn(CC(=O)NCc2ccco2)c2ccccc12	-0.4	-10.1	2.4	3.8%	5.3	-2.8
Cc1ccc(Oc2ccc(Oc3ccc(C)cc3)nn2)cc1	-0.9	0.9	1.1	3.7%	11.8	44.0*
CCCOc1cccc(C(=O)NC(=S)Nc2ccc(N3CCN(C)CC3)cc2)c1	0.3	14.9	-9.7	-6.2%	7.9	3.6
COc1ccc(OC)c(S(=O)(=O)N2CCN(Cc3ccccc3)CC2)c1	0.0	0.3	-0.4	-0.7%	30.5*	6.2
CC(=O)Nc1ccc(NC(=O)CSc2nnc(N)n2-c2ccccc2)cc1	·	·	·	0.3%	·	·
O=C(CCCn1c(=O)[nH]c2ccsc2c1=O)N1CCN(c2ccccn2)CC1	-0.1	-5.8	-0.7	-2.1%	30.4*	0.0
O=C1Nc2ccccc2C12OCCCO2	0.0	-43.7*	-3.0	-0.5%	-7.3	3.3
O=C(c1ccccc1)c1ccc(COC(=O)c2cnccn2)cc1	-0.1	-14.5	-4.5	0.6%	2.6	2.3
CCC(CC)C(=O)Nc1nnc(S(=O)(=O)N2CCCC2)s1	-0.7	8.4	-0.8	-1.9%	-0.1	1.3
O=C(NCC(c1ccc(F)cc1)N1CCOCC1)c1cc(F)c(F)c(F)c1F (configuration not stated)	0.7	-6.2	-9.1	-7.7%	-0.9	3.3
O=C1C=CC(=O)c2c(O)c(Cl)c(Cl)c(O)c21	·	·	·	-3.8%	·	·
CCOC(=O)c1sc(N)nc1C(F)(F)F	·	·	·	-0.1%	·	·
[2H]c1c([2H])c([2H])c2c([nH]c(=S)n2C2CCN(CCCC(=O)c3ccc(F)cc3)CC2)c1[2H]	·	·	·	-4.5%	·	·
O=C(Nc1ccc(Cc2ccncc2)cc1)c1ccc(Br)o1	-0.6	-9.3	-8.2	9.4%	-4.3	1.3
COc1ccc2c(c1)-c1nc(-n3ncc(C(=O)N(C)C(C)c4ccon4)c3C3CC3)ncc1CC2 (configuration not stated)	·	·	·	-3.1%	·	·
Cc1ccc(C(=O)Nc2ccc(N3CCN(C)CC3)cc2)c(Cl)c1	0.3	-33.4*	-8.4	-3.3%	-8.0	-0.2
CCc1nnc(NC(=O)c2ccc(S(=O)(=O)N3CCCCCC3)cc2)s1	0.3	2.8	0.7	-6.0%	0.1	-1.6
COc1ccccc1OCC(=O)Nc1nc(C)c(C)s1	-0.2	10.6	-5.8	-6.0%	12.9	0.0
CCCn1c2ccccc2c2cnn(CC(=O)NCCc3ccc(S(N)(=O)=O)cc3)c(=O)c21	40.3*	11.4	3.2	-3.3%	-3.1	2.3
SMILES	TRHR agonist	D1 antagonist	D1 potentiator	Glioma ERSR ind	TRHR PAM	D1 ag
COc1ccc(NS(=O)(=O)c2cccc(NC(=O)COc3ccc(OC)cc3)c2)cc1	-0.9	-32.8*	-4.2	-0.4%	4.6	20.8
CN(CC(=O)Nc1c(Cl)cccc1Cl)C(=O)C1CC(=O)N(Cc2ccccc2)C1 (configuration not stated)	0.3	23.8	3.1	1.7%	-5.6	2.2
Cc1cccc(C(=O)NC2CC3CCC(C2)N3C)c1 (configuration not stated)	0.8	-24.7	-4.5	-2.7%	-1.5	3.4
CN(C)S(=O)(=O)c1cccc(NC(=O)CSc2nncn2C)c1	0.0	6.2	-3.2	-2.0%	-0.1	1.2
Cc1cc(C(=O)CSc2nc3ccccc3[nH]2)c(C)n1CC1CCCO1 (configuration not stated)	-0.9	-32.9*	-7.8	-14.3%	1.2	14.0
CCOc1ccc(/C=N/NC(=O)Cc2csc(Nc3cccc(C(F)(F)F)c3)n2)c(OCC)c1	0.8	-32.4*	-4.7	-6.5%	2.0	0.1
Cc1cc(/C=C(\C#N)c2nc3ccccc3[nH]2)c(C)n1C	1.1	6.6	-1.7	4.7%	7.0	6.2
O=C1N/C(=N\S(=O)(=O)Cc2ccccc2)S/C1=C/c1cc([N+](=O)[O-])ccc1O	102.2*	80.5	22.4	-3.8%	48.9*	267.1*
S=c1[nH]ncn1/N=C/c1ccccc1	0.0	-30.4*	-6.3	2.2%	-15.5	2.8
C=CCn1c(COc2ccc(OC)cc2)nc2ccccc21	0.0	-34.8*	-4.2	3.5%	-1.2	1.4
OC1CCCN(CC(O)COc2ccc(-c3ccccc3)cc2)C1 (configuration not stated)	1.0	5.5	-7.0	0.9%	-2.1	30.4*
COc1ccc(NC(=O)c2sc3nc(Cc4ccccc4)cc(C(F)(F)F)c3c2N)cc1OC	2.5	-4.7	6.2	-5.4%	31.9*	12.3
COCCNC(=O)c1ccc(CSc2nc3ccccc3s2)cc1	-0.8	-33.8*	-7.8	9.1%	-1.3	11.7
CCOc1ccc(CN2CCN(Cc3cc4ccccc4[nH]3)CC2CCO)cc1 (configuration not stated)	23.8	-30.2*	6.0	-4.1%	-7.3	41.0*
Cc1c(C(=O)Nc2nnc(C(F)(F)F)s2)oc2ccccc12	-1.5	-37.9*	0.4	1.5%	5.5	9.5
CCC(=O)N/C(=N/c1nc(C)cc(C)n1)Nc1ccc(C)cc1	-0.2	-42.6*	-7.7	4.4%	-8.0	0.3
CCOc1cc(CNc2ccc(S(N)(=O)=O)cc2)cc(Cl)c1OC	-0.5	-9.4	1.8	-0.6%	6.1	1.6
